# From PubChem BioAssay AID1159580 (chemical genetic matrix, 2015)
# “And” between values parts separate entries of the source, which are not always exact repeats. Equal values may be shown once. Hit rate of the full screen: of about 5,500 compounds, about 2,000 (36%) were called active. Another 18% or so got no clear call; they are omitted. The list shows a part of the results. Unmarked numbers belong to inactive results. Rule as the data show it: active = normalized growth mostly below about 0.91 (no sharp cut-off); inconclusive = no clear call, values can overlap the other calls; inactive = mostly above about 0.92.
# Assay: chemical genetic growth profiling, strain panel (AID 1159580);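 also: tested at 20 µM; growth read once vehicle control cultures reached saturation at 30 °C; 1 = growth at the plate median or of vehicle wells; lower values mean less growth of the strain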
# Conditions: S. cerevisiae deletion strains, growth OD
compound,measurement,setting,value
NC(=O)c1cc([N+](=O)[O-])cc([N+](=O)[O-])c1,normalized growth,"locus YAL021C, strain ccr4, active compounds read low",1.03
same,normalized growth,"locus YAL026C, strain drs2, active compounds read low",0.962
same,normalized growth,"locus YAL030W, strain snc1, active compounds read low",1.01
same,normalized growth,"locus YBL061C, strain skt5, active compounds read low",1.02
same,normalized growth,"locus YBR009C, strain hhf1, active compounds read low",0.972
same,normalized growth,"locus YBR021W, strain FUR4, active compounds read low",0.99
same,normalized growth,"locus YBR023C, strain chs3, active compounds read low",1.02
same,normalized growth,"locus YBR171W, strain sec66, active compounds read low",1.04
same,normalized growth,"locus YBR229C, strain ROT2, active compounds read low",1.02
same,normalized growth,"locus YBR231C, strain swc5, active compounds read low",0.991
same,normalized growth,"locus YBR279W, strain paf1, active compounds read low",1.03
same,normalized growth,"locus YCL011C, strain gbp2, active compounds read low",1.02
same,normalized growth,"locus YCL016C, strain dcc1, active compounds read low",1.05
same,normalized growth,"locus YCL029C, strain bik1, active compounds read low",0.983
same,normalized growth,"locus YCL061C, strain MRC1, active compounds read low",1.01
same,normalized growth,"locus YCL069W, strain vba3, active compounds read low",1.02
same,normalized growth,"locus YCR088W, strain abp1, active compounds read low",1.02
same,normalized growth,"locus YDL005C, strain med2, active compounds read low",1.03
same,normalized growth,"locus YDL035C, strain GPR1, active compounds read low",0.992
same,normalized growth,"locus YDL040C, strain nat1, active compounds read low",1.01
same,normalized growth,"locus YDL074C, strain BRE1, active compounds read low",0.986
same,normalized growth,"locus YDL101C, strain DUN1, active compounds read low",0.989
same,normalized growth,"locus YDL134C, strain PPH21, active compounds read low",1.01
same,normalized growth,"locus YDL185W, strain tfp1, active compounds read low",0.974
same,normalized growth,"locus YDL192W, strain arf1, active compounds read low",0.986
same,normalized growth,"locus YDR001C, strain nth1, active compounds read low",1.01
same,normalized growth,"locus YDR069C, strain doa4, active compounds read low",0.979
same,normalized growth,"locus YDR101C, strain arx1, active compounds read low",0.982
same,normalized growth,"locus YDR137W, strain rgp1, active compounds read low",1.25 [resistant] (active)
same,normalized growth,"locus YDR159W, strain sac3, active compounds read low",1.04
same,normalized growth,"locus YDR162C, strain NBP2, active compounds read low",0.992
same,normalized growth,"locus YDR195W, strain ref2",0.78 (active)
same,normalized growth,"locus YDR297W, strain sur2, active compounds read low",1
same,normalized growth,"locus YDR318W, strain mcm21, active compounds read low",0.974
same,normalized growth,"locus YDR334W, strain swr1, active compounds read low",1.03
same,normalized growth,"locus YDR335W, strain msn5, active compounds read low",1.02
same,normalized growth,"locus YDR388W, active compounds read low",0.996
same,normalized growth,"locus YDR392W, strain spt3, active compounds read low",0.633 (active)
same,normalized growth,"locus YDR502C, strain sam2, active compounds read low",0.983
same,normalized growth,"locus YEL003W, strain gim4, active compounds read low",0.961
same,normalized growth,"locus YEL037C, strain rad23, active compounds read low",1.01
same,normalized growth,"locus YEL061C, strain CIN8 (second series), active compounds read low",1.02
same,normalized growth,"locus YEL061C, strain CIN8, active compounds read low",1.01
same,normalized growth,"locus YER015W, strain faa2, active compounds read low",1.02
same,normalized growth,"locus YER016W, strain bim1, active compounds read low",0.999
same,normalized growth,"locus YER110C, active compounds read low",0.979
same,normalized growth,"locus YER111C, strain swi4, active compounds read low",1.04
same,normalized growth,"locus YER155C, strain BEM2 (second series), active compounds read low",0.788 (active)
same,normalized growth,"locus YER155C, strain BEM2, active compounds read low",1.01
same,normalized growth,"locus YER167W, strain BCK2, active compounds read low",1.02
same,normalized growth,"locus YFR010W, strain ubp6, active compounds read low",0.995
same,normalized growth,"locus YGL078C, strain dbp3, active compounds read low",0.995
same,normalized growth,"locus YGL086W, strain mad1, active compounds read low",0.968
same,normalized growth,"locus YGL167C, strain pmr1, active compounds read low",1.02
same,normalized growth,"locus YGL173C, strain kem1, active compounds read low",1.01
same,normalized growth,"locus YGL227W, strain vid30, active compounds read low",1.02
same,normalized growth,"locus YGL240W, strain doc1, active compounds read low",0.969
same,normalized growth,"locus YGL248W, strain PDE1, active compounds read low",1.02
same,normalized growth,"locus YGL253W, strain hxk2, active compounds read low",0.994
same,normalized growth,"locus YGR078C, strain PAC10, active compounds read low",1
same,normalized growth,"locus YGR135W, strain pre9, active compounds read low",0.978
same,normalized growth,"locus YGR252W, strain gcn5, active compounds read low",0.906
same,normalized growth,"locus YHR013C, strain ard1, active compounds read low",1.09
same,normalized growth,"locus YHR027C, strain rpn1, active compounds read low",0.997
same,normalized growth,"locus YHR030C, strain SLT2, active compounds read low",1.02 and 0.959
same,normalized growth,"locus YHR079C, strain IRE1 (second series), active compounds read low",0.996
same,normalized growth,"locus YHR079C, strain IRE1, active compounds read low",0.955
same,normalized growth,"locus YHR094C, strain hxt1, active compounds read low",0.954
same,normalized growth,"locus YHR129C, strain ARP1, active compounds read low",1.02
same,normalized growth,"locus YHR142W, strain chs7, active compounds read low",1.01
same,normalized growth,"locus YHR200W, strain rpn10, active compounds read low",0.997
same,normalized growth,"locus YIL066C, strain RNR3, active compounds read low",1.01
same,normalized growth,"locus YIL073C, strain SPO22, active compounds read low",0.993
same,normalized growth,"locus YIL125W, strain kgd1, active compounds read low",1
same,normalized growth,"locus YIR030C, strain dcg1, active compounds read low",1
same,normalized growth,"locus YJL092W, strain hpr5, active compounds read low",1.02
same,normalized growth,"locus YJL095W, strain BCK1 (second series), active compounds read low",1.01
same,normalized growth,"locus YJL095W, strain BCK1, active compounds read low",0.994 and 0.966
same,normalized growth,"locus YJL115W, strain asf1, active compounds read low",1.02
same,normalized growth,"locus YJL129C, strain trk1, active compounds read low",1.1
same,normalized growth,"locus YJL134W, strain LCB3, active compounds read low",1.01
same,normalized growth,"locus YJL154C, strain vps35, active compounds read low",1.03
same,normalized growth,"locus YJL164C, strain tpk1, active compounds read low",0.977
same,normalized growth,"locus YJL166W, strain qcr8, active compounds read low",1
same,normalized growth,"locus YJL168C, strain set2, active compounds read low",0.997
same,normalized growth,"locus YJL187C, strain SWE1 (second series), active compounds read low",1.01
same,normalized growth,"locus YJL187C, strain SWE1, active compounds read low",1.03
same,normalized growth,"locus YJR043C, strain POL32, active compounds read low",0.967
same,normalized growth,"locus YJR066W, strain TOR1, active compounds read low",0.918
